TCR activator – activators of T cell receptors | primary human leukocytes, anti-CD3, IL-2 HTRF, 48 h | Potency, µM (highest dose often 9.22 µM), without a hit: at the highest dose activation of IL-2 secretion, usual class: activators | 330,000 tested, under 10 active | AID 504894; further: % of control where 0% means no effect
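48 hr co-incubation of compounds, a-CD3 beads and primary human leukocytes; IL-2 quantified homogeneously by HTRF with anti-IL-2 K and d2 conjugates.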
PLK1 PBD inh – blocks phosphopeptide binding to human PLK1 polo-box domain; AID 720504; Potency, µM, for inactives: max response, negative = inhibition, usual class: inhibitors; P53350; Plk1 PBD binding of FITC phosphopeptide, fluorescence polarization; actives 2.8% (n = 360,000); further: potency means the concentration at half of the fitted maximal effect; series mostly up to about 57 µM; on the % scale 0 is the no-effect control and ±100 the full control effect; nearly all actives have a fitted effect of over 65% in size
FEN1 inhibitor – blocks human flap endonuclease 1 | Recombinant FEN1 flap cleavage, fluorescence, 15 min | Potency, µM (series often up to 114 µM), without a hit: at the highest dose activity change, negative = inhibition, hits mostly inhibitors | actives 0.35% (n = 390,000) | P39748 | AID 588795; further: potency means the concentration at half of the fitted maximal effect; on the % scale 0 is the no-effect control and ±100 the full control effect; nearly all actives have a fitted effect of over 65% in size
Target sequence (P39748 whole entry, looked up): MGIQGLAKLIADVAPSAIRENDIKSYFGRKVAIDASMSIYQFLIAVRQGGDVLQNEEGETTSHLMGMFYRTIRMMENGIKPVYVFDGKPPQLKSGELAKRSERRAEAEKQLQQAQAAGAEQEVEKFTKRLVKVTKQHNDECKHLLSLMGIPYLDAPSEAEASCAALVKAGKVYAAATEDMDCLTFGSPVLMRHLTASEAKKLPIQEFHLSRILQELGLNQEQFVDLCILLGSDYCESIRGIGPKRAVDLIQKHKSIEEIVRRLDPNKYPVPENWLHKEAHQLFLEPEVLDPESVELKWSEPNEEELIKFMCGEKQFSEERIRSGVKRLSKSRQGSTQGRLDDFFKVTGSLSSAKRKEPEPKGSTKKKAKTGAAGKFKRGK
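Concentration–response screening of FEN1 (10 nM): 15 min compound preincubation at room temperature, reaction started with 50 nM substrate and read at 0 and 15 min. Corrected, normalized data were fitted by a four-parameter Hill equation.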
WRN inhibitor – blocks human WRN helicase. Potency, µM (highest dose often 114 µM), for the others: top-dose activity change, negative = inhibition, hits mostly inhibitors. actives 0.46% (n = 360,000). WRN helicase unwinding, fluorescent forked duplex, kinetic. Q14191; further: potency means the concentration at half of the fitted maximal effect; on the % scale 0 is the no-effect control and ±100 the full control effect; nearly all actives have a fitted effect of over 55% in size
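Screening of the MLSMR collection measured strand separation of a quenched forked DNA duplex (100 nM) by 20 nM WRN with 2 mM ATP, all final. Compounds were preincubated with enzyme 15 min at room temperature.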
VDR inh – inhibitors of human vitamin D receptor; P11473; VDR-SRC2-3 peptide fluorescence polarization, 2 h; Potency, µM, without a hit: max response, negative = inhibition, actives largely listed as inhibitors; actives 0.93% (n = 400,000); AID 504847; further: potency means the concentration at half of the fitted maximal effect; on the % scale 0 is the no-effect control and ±100 the full control effect
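VDR–SRC2-3 interaction, FP format. Cmpds 23 nl via pintool, brief spin, 2 h ambient incubation.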
PI5P4Ka inh – inhibitors of human PI5P4K alpha | P48426 | PI5P4Kalpha enzyme, ADP-Glo luminescence, 60 min; stronger effect = lower value | max response, % | actives 1.2% (n = 330,000); active means max response of -50% or lower; inconclusive means between -30% and -50%; inactive means -30% or higher; further: value at the top dose of about 77 µM; on the % scale 0 is the no-effect control and ±100 the full control effect
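Human PI5P4Kalpha with substrate in 0.038 M HEPES pH 7.4, 0.28 mM EGTA, 0.1% CHAPS, 5% DMSO; reaction started with 5 microM ATP (final), 60 min at room temperature. ADP formed read by ADP-Glo luminescence.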
Numbers without * were called inactive; ? = inconclusive; / = no result given; [ ] = remark or other dose. Hits are enriched below; roughly 3.7% of the tested compounds scored in any of these assays. Unless noted, the call rests on the fitted dose curve; in most records, active means well fitted curve in the direction sought with a large enough effect; inconclusive means small, poorly fitted or top-dose-only effect, or another doubt; inactive means no such curve, though single readings can be large; an effect the other way counts as inactive or inconclusive.

SMILES	TCR activator	PLK1 PBD inh	FEN1 inhibitor	WRN inhibitor	VDR inh	PI5P4Ka inh
COc1ccc(NC(=O)CNS(=O)(=O)c2cccc3nonc23)c(OC)c1	1%	30µM*	-10%	-11%	3%	-9
O=C(OCc1nc2scc(-c3ccccc3)c2c(=O)[nH]1)c1cccc([N+](=O)[O-])c1	-2%[46.1 µM]	30µM*	-17%	-22%	-20%	-6
O=c1c2ccccc2nnn1CSc1nnc(-c2cccs2)n1Cc1ccccc1	/	30µM*	-19%	-3%	-18%	-17
CC(C)(C)SCCNC(=O)CN(c1ccc(F)cc1)S(C)(=O)=O	/	-7%	-14%	1%	22%	/
CC(=O)Nc1cccc(C(=O)N/N=C/c2cccnc2)c1	4%	24µM*	4%	-31%	-6%	-26
COC(=O)c1cc(NC(=O)c2ccc(OC)cc2)c(=O)oc1C	7%	?	-8%	-3%[57.1 µM]	2%	10
CC(C)(C)n1ncc2c(=O)n(Cc3c(F)ccc(Cl)c3Cl)cnc21	/	/	-14%	/	/	/
CCOc1ccc(NS(=O)(=O)c2ccc(NC(=S)NC(=O)C(C)C)cc2)cc1	-2%	27µM*	-8%	-3%	-15%	-10
COc1ccc(/C=C\C(=O)CC(O)(c2ccccc2)C(F)(F)F)cc1 (configuration not stated)	0%	-9%	?	-18%	50µM*	/
COc1ccc(/C=N/N=C2/NC(=O)C(CC(=O)O)S2)cc1OCc1ccc(Cl)cc1Cl (configuration not stated)	1%[46.1 µM]	-18%	-18%	?	-23%	-56*
COc1cc(CN2CC(=O)N(c3ccccc3Cl)C2=S)cc(OC)c1OC	2%	-15%	-17%	-2%	4%	-2
Cc1ccc(NC(=O)CN2C(=O)S/C(=C\c3cccn3-c3cccc(C(=O)O)c3)C2=O)c(C)c1	2%	24µM*	?	?	-10%	?
Cc1ccc(CNC(=O)c2cccc3c2C(=O)c2ccc(N4CCCCC4)cc2S3(=O)=O)cc1	3%	-22%	17%	50µM*	-4%	0
COc1cc(C2Nc3ccccc3C(=O)N2Cc2ccco2)ccc1O (configuration not stated)	/	/	10%	/	-12%	/
Nc1ccc(-c2nc3ccc(N)cc3s2)cc1	-5%	0%	1%	-13%	-7%	-9
Cc1nn(-c2ccccn2)c2nc(-c3cccs3)cc(C(=O)NCc3ccco3)c12	5%	-20%	-11%	-17%	-14%	-25
Cc1ccc(-c2c3c(=O)n(C)c(=O)n(C)c3c3cnc4ccccc4n23)cc1	/	/	10%	/	-10%	/
CN(C)C(=S)Nc1ccc2c(c1)OCO2	-4%	6.7µM*	-15%	-8%	-8%	-15
CCOC(=O)C1C(c2ccc3c(c2)OCO3)NC(=O)NC1(O)C(F)(F)F (configuration not stated)	4%	3µM*	-4%	-6%	?	-53*
CCOC(=O)c1cc(C)n(CC2CCC(C(=O)Nc3ccc(OC)cc3)CC2)c1C (configuration not stated)	/	/	-1%	/	10%	/
CCOC(=O)C1=C(C)NC(=S)NC1c1ccc(-c2ccc(Cl)cc2)o1 (configuration not stated)	-15%[46.1 µM]	-12%	-15%	-18%	-21%	7
Cc1ccc(C(=O)COC(=O)COc2ccccc2[N+](=O)[O-])s1	0%	-7%	15%	-4%	-19%	-29
COc1ccc2c(c1)O[C@@H](c1ccc3c(c1)OCO3)[C@H](OC(=O)NS(=O)(=O)c1ccc(C)cc1)C2=O	/	/	/	/	-7%	/
CCOC(=O)c1sc2ccccc2c1S(=O)(=O)Nc1cccc(C(F)(F)F)c1	/	/	-10%	/	-9%	/
O=[N+]([O-])c1ccc(-n2nnnc2-c2ccccc2)cc1	-2%	11µM*	?	5%	22µM*	-25
SMILES	TCR activator	PLK1 PBD inh	FEN1 inhibitor	WRN inhibitor	VDR inh	PI5P4Ka inh
CCOc1cc(/C=C/c2nc3cc(C)c(C)cc3s2)ccc1OCC(=O)N1CCOCC1	-8%[46.1 µM]	-17%	3%	4%	4%	5
O=c1c(S(=O)(=O)c2ccccc2)cn(Cc2ccc(F)cc2)c2cc(N3CCOCC3)c(F)cc12	/	/	1%	/	3%	/
O=C(COC(=O)CSc1cc(Cl)ccc1Cl)NCc1ccc2c(c1)OCO2	3%[46.1 µM]	27µM*	1%	-5%	-18%	-3
O=C(O)c1ccc(N2C(=O)/C(=C/C=C/c3ccccc3)SC2=S)cc1	-31%	27µM*	-7%	-7%[57.1 µM]	-10%	-26
CCOc1ccc(S(=O)(=O)N2CCN(c3nc(-c4ccccc4)nc4ccccc34)CC2)cc1	/	/	-7%	/	5%	/
COc1ccc(-c2cnc(C)o2)cc1S(=O)(=O)Nc1ccc(C)c(F)c1	/	/	-10%	/	9%	/
CC(=O)OCCNc1cc(SCc2ccco2)c2nonc2c1[N+](=O)[O-]	-2%[46.1 µM]	?	?	?	-27%	?
O=C(N/N=C/c1ccc(O)c(Br)c1)c1cc2c(ccc3ccccc32)o1	1%	-6%	15%	-4%	8%	?
CCC1(c2ccc(Cl)cc2)NC(=S)N(c2ccc(C)cc2)N1 (configuration not stated)	2%	-11%	-5%	?	79µM*	-10
Cc1ccc(-n2ncc3c(N4CCCCC4)ncnc32)cc1	/	/	7%	/	11%	/
Cc1ccc(/C=C2\SC(=S)N(CCCC(=O)Nc3ccccc3C(=O)O)C2=O)cc1	7%	19µM*	?	-2%	?	-21
COc1ccc(C(=O)NNC(=O)C2=NN(c3ccccc3)C(=O)CC2)cc1	-1%	-18%	18%	-1%	-10%	0
C=CCCCCCCCCCBr	/	/	/	/	-7%	/
CCNc1ccc(C(=O)OCC(=O)N2CCCC2)cc1[N+](=O)[O-]	0%	27µM*	1%	9%	?	-10
Cc1cccc2cc(C3CC(c4cccs4)=NN3C(=O)CCC(=O)O)c(Cl)nc12 (configuration not stated)	3%[46.1 µM]	27µM*	-4%	2%	?	-11
CCOc1ccc(CCNS(=O)(=O)c2ccc(-c3ccc(=O)[nH]n3)o2)cc1OCC	3%	-6%	19%	5%	-5%	4
COC(=O)C1=C(C(=O)OC)C(c2ccccc2O)c2sc(=O)[nH]c2S1 (configuration not stated)	-2%[46.1 µM]	4.2µM*	-3%	?	20µM*	-28
N#Cc1cccc(CS(=O)(=O)c2ccccc2)c1	/	/	/	/	-2%	/
CC(=O)Nc1ccc(S(=O)(=O)N2CCC(N3CCN(Cc4ccc(C)cc4)C(=O)C3=O)CC2)cc1	/	/	7%	/	6%	/
